Compound activity: PubChem BioAssay, National Center for Advancing Translational Sciences (NCATS)
An excerpt weighted towards active compounds, which were near 11% of everything screened.
ALDH1A1 block – inhibitors of human aldehyde dehydrogenase 1A1 | P00352 | Purified ALDH1A1, NADH fluorescence, propionaldehyde substrate | Potency, µM (highest dose often 75.3 µM), inactives show top-dose activity, negative = inhibition, hits mostly inhibitors | actives 7.3% (n = 220,000) | AID 1030;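 also: potency is read from the fitted curve at half-maximal effect; plate controls were no enzyme wells and a reference inhibitor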
HttQ103 aggreg – mutant huntingtin aggregation inhibition | actives 1.1% (n = 220,000) | PC12 HttQ103-GFP aggregates, Acumen cytometry, 40 h | Potency, µM (highest dose often 46.1 µM), without a hit: at the highest dose activity change, negative = inhibition, hits mostly inhibitors | AID 1688; active = well fitted curve in the direction sought with a large enough effect; inconclusive = small, poorly fitted or top-dose-only effect, or another doubt; inactive = no such curve, though single readings can be large; an effect the other way counts as inactive or inconclusive; also: potency is read from the fitted curve at half-maximal effect; % is scaled to controls: 0 for no effect and ±100 for the full control effect; nearly all actives have a fitted effect of over 60% in size
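PC12 cells stably carrying ecdysone-inducible HTT exon 1 Q103–GFP were induced with tebufenozide (100 nM final) and treated with library compounds in titration. GFP aggregates in lysates were counted by laser scanning cytometry.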
HPGD block – inhibitors of human 15-hydroxyprostaglandin dehydrogenase (HPGD). Potency, µM, for the others: at the highest dose activity change, negative = inhibition, hits mostly inhibitors. purified HPGD, NADH fluorescence kinetic, PGE2 substrate. P15428. actives 4.3% (n = 150,000); also: potency is read from the fitted curve at half-maximal effect; % is scaled to controls: 0 for no effect and ±100 for the full control effect
Target sequence (P15428 whole entry, looked up): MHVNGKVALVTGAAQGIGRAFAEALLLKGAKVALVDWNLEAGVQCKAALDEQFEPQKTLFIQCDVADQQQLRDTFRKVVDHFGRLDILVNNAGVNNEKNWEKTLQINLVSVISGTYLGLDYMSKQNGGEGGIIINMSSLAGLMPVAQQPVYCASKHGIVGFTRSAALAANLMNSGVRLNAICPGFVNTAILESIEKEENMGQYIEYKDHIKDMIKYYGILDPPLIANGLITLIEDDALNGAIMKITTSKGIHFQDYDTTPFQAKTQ
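20 nM HPGD preincubated 15 min at room temperature with compound in 50 mM Tris-HCl pH 8, 0.01% Tween 20. Started with 1 mM NAD+ and 30 uM prostaglandin E2; NADH fluorescence (360/450 nm) read 5 times over 30-s intervals, last minus first.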
HTT cytoprotect – protects HTT-Q103 PC12 cells, measured by ATP; actives 0.14% (n = 230,000); AID 1471; Potency, µM (series often up to 56.4 µM), for the others: cytoprotection (ATP increase), hits mostly activators; PC12 HTT-Q103 induced, cytoprotection, ATP luminescence, 40 h; active = well fitted curve in the direction sought with a large enough effect; inconclusive = small, poorly fitted or top-dose-only effect, or another doubt; inactive = no such curve, though single readings can be large; an effect the other way counts as inactive or inconclusive; also: potency is read from the fitted curve at half-maximal effect; % of control where 0% means no effect; nearly all actives have a fitted effect of over 45% in size
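Rat PC12, Q103 Htt exon1-GFP fusion, ecdysone promoter; tebufenozide inducer 100 nM final; compound titration; qHTS, 1500 cells/well; ATPlite luminescent read.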
PNC inhibitor – blocks assembly of the perinucleolar compartment; PC3M PTB-GFP, PNC prevalence imaging, 16 h; hits give low values; actives 3.1% (n = 140,000); activity change (PNC), negative = inhibition, % at 10 µM;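 active = readout at or below -70, meaning at least 70% loss of cells showing the perinucleolar compartment, a nuclear body marking cancer cells; inconclusive = readout between -30 and a set limit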;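 also: plate controls were DMSO wells for no effect and camptothecin positive control wells for full effect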
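Compounds are pinned in duplicate onto adhered PC3M cells stably expressing GFP-tagged PTB and incubated 16 h at 37 C. Cells are then fixed, nuclei stained with Hoechst, and PNC-positive cells counted.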
GoLoco inh red – blocks human Gai1 binding to RGS12 GoLoco peptide, red readout | Gai1:RGS12 GoLoco peptide FP, rhodamine, 10 min | Potency, µM (series often up to 61.6 µM), for the others: at the highest dose activity, negative = inhibition, usual class: inhibitors | actives 0.44% (n = 230,000); active = well fitted inhibition curve with a large enough effect, not every such curve was filed as active; inactive = no such curve, though single readings can be large or run the other way; also: potency is read from the fitted curve at half-maximal effect; % is scaled to controls: 0 for no effect and ±100 for the full control effect; nearly all actives have a fitted effect of over 30% in size
Numbers without * were called inactive; ? = inconclusive; . = no result shown; [ ] = dose if it differs, or a comment. Unless noted, calls follow the shape of the dose curve; as a rule, active = well fitted inhibition curve with a large enough effect (not every such curve was filed as active); inconclusive = small, poorly fitted or top-dose-only effect, or another doubt; inactive = no such curve, though single readings can be large or run the other way.

SMILES	ALDH1A1 block	HttQ103 aggreg	HPGD block	HTT cytoprotect	PNC inhibitor	GoLoco inh red
CCC(C)NC(=O)CN(c1ccc(OC)cc1)S(=O)(=O)c1ccc(NC(C)=O)cc1 (stereo not given)	?	-5%	-9%	-18%	-127*	6%
Cc1cccc(-c2n[nH]c(=S)n2/N=C/c2ccc(C)o2)c1	?	17%	16µM*	.	38	6%
COc1ccc(O)c(-c2[nH]ncc2C(=O)c2ccccc2C)c1	13µM*	-24%	-11%	2%	4	4%
CCCC(=O)OC1(C(=O)CO)CCC2C3CCC4=CC(=O)CCC4(C)C3C(O)CC21C (stereo not given)	15%	.	1%	-98%	.	13%
CCn1c(SCC(=O)NC2CCS(=O)(=O)C2)nnc1-c1ccccc1 (stereo not given)	2%	10%	.	-18%	.	5%
CS(=O)(=O)c1ccc([C@@H](O)[C@@H](COC(=O)CN)NC(=O)C(Cl)Cl)cc1	.	8%	.	12%	.	.
CCCc1cc(=O)oc2c3c(c4c(c12)OC(C)(C)C=C4)OC(C)C(C)C3O (stereo not given)	?	15%[9.22 µM]	.	8%[10 µM]	.	10%
NCCC[C@@](N)(C(=O)O)C(F)F	.	.	.	-1%[1.9 µM]	.	.
COc1ccc(CCNC(=O)CCNS(=O)(=O)c2cccc3nonc23)cc1OC	?	-2%	-10%	-6%	-26	7%
CC(N)C(=O)NCC(=O)NC1CSSCC(C(=O)O)NC(=O)C(CO)NC(=O)C(C(C)O)NC(=O)C(Cc2ccccc2)NC(=O)C(C(C)O)NC(=O)C(CCCCN)NC(=O)C(Cc2c[nH]c3ccccc23)NC(=O)C(Cc2ccccc2)NC(=O)C(Cc2ccccc2)NC(=O)C(CC(N)=O)NC(=O)C(CCCCN)NC1=O (stereo not given)	.	19%	.	22%	.	.
COCC(C)NC(=O)c1cc(-c2ccc(OC)c(OC)c2)on1 (stereo not given)	10%	23%	-11%	-3%[10 µM]	-83*	5%
O=C(OCc1nnc(-c2ccccc2)o1)c1cn(-c2ccccc2)nc1-c1ccccc1	3%	-16%	-28%	-14%[0.074 µM]	-3	11%
CC(C)CO/N=C1/C[C@@H](O)[C@@H](O)[C@@H]2[C@@H]3C(=O)N([C@@H](C)c4ccccc4)C(=O)[C@H]3CC[C@H]12	2%[13.5 µM]	.	.	?	.	.
Nc1nonc1C(=O)NCCN=Cc1cc(Cc2ccccc2)cc(Br)c1O	-11%	?	16µM*	-43%	-2	2%
N=C1C=CC(=C(c2ccc(N)cc2)c2ccc(N)cc2)C=C1	7%[13.5 µM]	.	10µM*	-31%[10 µM]	.	-15%[14.2 µM]
Cc1nc(C)c(/C(O)=C/c2nc3ccc([N+](=O)[O-])cc3oc2=O)o1	0.4µM*	15%	.	-22%	.	40%
CCCC(=O)N1CCN(c2ccc(NC(=S)NC(=O)CC)cc2)CC1	8%	14%	-9%	0%	10	6%
CCN(CC)S(=O)(=O)c1ccc(NC2c3ccccc3C(=O)N2c2ccc(C)cn2)cc1 (stereo not given)	18µM*	-1%	-12%	-17%	8	15%
Cc1ccc(NC(=O)Nc2cc(Cl)ccc2C2COC(=O)C2=N)cc1 (stereo not given)	7.5µM*	0%	.	-9%[10 µM]	.	12%
CCN(CC)C(=O)Cc1c(OC)ccc2cc(Br)ccc12	-4%	-3%	.	?	.	-9%
CCn1cc(CNC(=O)c2cccc([N+](=O)[O-])c2)cn1	25%	2%	-1%	-1%[10 µM]	26	3%
COc1ccc(CC(=O)N2CCN(C(=O)Cc3ccc(OC)cc3)CC2)cc1	-9%	3%	-1%	2%[0.074 µM]	0	5%
NCCC[C@@H](CC(=O)N[C@@H]1CCNC[C@H]1C(=O)N[C@H](CC(=O)N[C@@H](CCC(=O)O)CC(=O)O)Cc1ccccc1)NC(=O)C[C@H](Cc1c[nH]c2ccccc12)NC(=O)[C@@H]1CNCC[C@H]1N	6%	.	-5%	-2%[1.9 µM]	.	-4%
CC1OC(OC2CCC3(C)C(CCC4C3CC(O)C3(C)C(C5=CC(=O)OC5)CCC43O)C2)CC(O)C1OC1CC(O)C(OC2CC(O)C(OC3OC(CO)C(O)C(O)C3O)C(C)O2)C(C)O1 (stereo not given)	5%	-10%	-5%	18%	.	8%
O=CNCCCc1nc2ccccc2n1Cc1ccccc1	22µM*	7%	-6%	-17%	?	-2%
O=C(c1cc2cc([N+](=O)[O-])ccc2s1)N1CCCCC1	14µM*	-7%	.	-47%	.	7%
CCOc1cccc(/C=C2\NC(=S)N(c3ccccc3)C2=O)c1O	20µM*	2%[9.22 µM]	.	-6%[10 µM]	.	113%
O=C(c1cccc(F)c1)N1CCC2(CC1)CCN(C(c1ccccc1)c1ccccc1)CC2	-9%	.	-9%	-82%	.	6%
